Our source for the binding signal values is paper PMC11006913.

Test in all cases: PBM; 200 nM protein, PBS
Common to all, as to conditions: dsDNA, one strand shown

The target of experiment [1] is HOXB4 (Homo sapiens, UniProt P17483 148-234).
In experiment [2] the target is T1, VENTX (Homo sapiens, UniProt O95231 78-163, R121Q).
T1 sequence: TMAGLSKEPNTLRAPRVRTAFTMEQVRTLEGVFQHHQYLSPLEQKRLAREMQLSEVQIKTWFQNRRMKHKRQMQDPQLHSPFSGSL

The next experiment concerns the target ALX4 (Homo sapiens, UniProt Q9H161 200-286).
Experiment [3] addresses T2, PAX4 (Homo sapiens, UniProt O43316 9-242, R200K).
T2 sequence: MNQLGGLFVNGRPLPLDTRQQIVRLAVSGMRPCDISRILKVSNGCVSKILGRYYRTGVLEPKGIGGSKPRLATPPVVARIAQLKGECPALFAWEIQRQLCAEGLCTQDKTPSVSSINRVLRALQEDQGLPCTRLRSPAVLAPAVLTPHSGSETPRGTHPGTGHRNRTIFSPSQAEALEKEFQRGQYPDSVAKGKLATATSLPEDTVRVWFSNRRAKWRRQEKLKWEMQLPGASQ

The target of experiment [4] is PRRX1 (Homo sapiens, UniProt P54821 80-166, F113S).
Experiment [5] concerns the target T3, VENTX (Homo sapiens, UniProt O95231 78-163, Y115F).
T3 sequence: T1 sequence with Y38F, Q44R

Experiment [6] has as its target T4, PAX4 (Homo sapiens, UniProt O43316 9-242).
T4 sequence: T2 sequence with K192R

The target of experiment [7] is HOXA2 (Homo sapiens, UniProt O43364 129-215, R185T).
In experiment [8] the target is HOXA4 (Homo sapiens, UniProt Q00056 201-287, R217L).
Experiment [9] deals with HOXB4 (Homo sapiens, UniProt P17483 148-234, V174I).
Experiment [10] concerns the target T5, PAX4 (Homo sapiens, UniProt O43316 9-242, R200Q).
T5 sequence: T2 sequence with K192Q

Experiment [11] has as its target HOXA2 (Homo sapiens, UniProt O43364 129-215, R185K).
Experiment [12] addresses T6, PAX4 (Homo sapiens, UniProt O43316 9-242, F177V).
T6 sequence: T2 sequence with F169V, K192R

The target of experiment [13] is MSX2 (Homo sapiens, UniProt P35548 130-214).
In experiment [14] the target is T7, PAX4 (Homo sapiens, UniProt O43316 9-242, F177Y).
T7 sequence: T2 sequence with F169Y, K192R

The target in experiment [15] is MSX2 (Homo sapiens, UniProt P35548 130-214, F161Y).
In experiment [16] the target is VAX1 (Homo sapiens, UniProt Q5SQQ9 86-172, T142I).
The target in experiment [17] is HOXA4 (Homo sapiens, UniProt Q00056 201-287, W262F).
Experiment [18] addresses PRRX1 (Homo sapiens, UniProt P54821 80-166).
Experiment [19] deals with VAX1 (Homo sapiens, UniProt Q5SQQ9 86-172, K157R).

Numbering of substitutions follows the chain as printed.

Sequence of PRRX1 (Homo sapiens, UniProt P54821 80-166) (P54821 80-166): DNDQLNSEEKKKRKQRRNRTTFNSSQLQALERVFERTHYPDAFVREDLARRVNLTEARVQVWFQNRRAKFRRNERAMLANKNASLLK
Sequence of HOXB4 (Homo sapiens, UniProt P17483 148-234, V174I) (P17483 148-234 V174I): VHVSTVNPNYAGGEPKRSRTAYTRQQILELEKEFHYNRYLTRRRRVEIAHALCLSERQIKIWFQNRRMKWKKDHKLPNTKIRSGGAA
Sequence of HOXB4 (Homo sapiens, UniProt P17483 148-234) (P17483 148-234): as the sequence (P17483 148-234 V174I) above, with I27V counted along it
Sequence of VAX1 (Homo sapiens, UniProt Q5SQQ9 86-172, T142I) (Q5SQQ9 86-172 T142I): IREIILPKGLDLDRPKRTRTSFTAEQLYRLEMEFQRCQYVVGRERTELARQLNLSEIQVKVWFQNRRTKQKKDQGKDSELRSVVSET
Sequence of ALX4 (Q9H161 200-286): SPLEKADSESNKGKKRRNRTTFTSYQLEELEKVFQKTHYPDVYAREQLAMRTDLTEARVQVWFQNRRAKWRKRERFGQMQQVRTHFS
Sequence of VAX1 (Homo sapiens, UniProt Q5SQQ9 86-172, K157R) (Q5SQQ9 86-172 K157R): as the sequence (Q5SQQ9 86-172 T142I) above, with I57T, K72R counted along it
Sequence of PRRX1 (Homo sapiens, UniProt P54821 80-166, F113S) (P54821 80-166 F113S): as the sequence (P54821 80-166) above, with F34S counted along it
Sequence of HOXA4 (Homo sapiens, UniProt Q00056 201-287, W262F) (Q00056 201-287 W262F): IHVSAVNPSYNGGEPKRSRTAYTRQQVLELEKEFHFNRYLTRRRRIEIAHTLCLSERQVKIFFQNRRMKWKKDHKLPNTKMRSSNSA
Sequence of HOXA2 (Homo sapiens, UniProt O43364 129-215, R185T) (O43364 129-215 R185T): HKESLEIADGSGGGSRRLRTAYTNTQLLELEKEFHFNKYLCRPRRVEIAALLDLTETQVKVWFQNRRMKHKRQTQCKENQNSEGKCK
Sequence of MSX2 (Homo sapiens, UniProt P35548 130-214, F161Y) (P35548 130-214 F161Y): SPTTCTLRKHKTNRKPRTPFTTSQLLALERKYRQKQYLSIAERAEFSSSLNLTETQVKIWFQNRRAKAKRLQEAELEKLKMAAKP
Sequence of HOXA4 (Homo sapiens, UniProt Q00056 201-287, R217L) (Q00056 201-287 R217L): as the sequence (Q00056 201-287 W262F) above, with R17L, F62W counted along it
Sequence of HOXA2 (Homo sapiens, UniProt O43364 129-215, R185K) (O43364 129-215 R185K): as the sequence (O43364 129-215 R185T) above, with T57K counted along it
Sequence of MSX2 (Homo sapiens, UniProt P35548 130-214) (P35548 130-214): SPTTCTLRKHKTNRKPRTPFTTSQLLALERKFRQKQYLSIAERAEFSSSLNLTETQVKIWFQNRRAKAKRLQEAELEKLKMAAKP

In the case of GGTAATTA, the binding signal in the experiment with HOXB4 [1] is 13.7 upbm affinity estimate (log intensity, higher = more binding, comparable within an allelic series); in the experiment with VENTX [2], 12.6 upbm affinity estimate (log intensity, higher = more binding, comparable within an allelic series); with ALX4 it was 14.4 upbm affinity estimate (log intensity, higher = more binding, comparable within an allelic series); with PAX4 [3] it was 12 upbm affinity estimate (log intensity, higher = more binding, comparable within an allelic series); with PRRX1 [4], 11.6 upbm affinity estimate (log intensity, higher = more binding, comparable within an allelic series); with VENTX [5] it was 12.6 upbm affinity estimate (log intensity, higher = more binding, comparable within an allelic series). Moreover, the binding signal with PAX4 [6] is 12.5 upbm affinity estimate (log intensity, higher = more binding, comparable within an allelic series); in the experiment with HOXA2 [7], 14.1 upbm affinity estimate (log intensity, higher = more binding, comparable within an allelic series); with HOXA4 [8], 13.2 upbm affinity estimate (log intensity, higher = more binding, comparable within an allelic series); in the experiment with HOXB4 [9] it was 14.4 upbm affinity estimate (log intensity, higher = more binding, comparable within an allelic series); in the experiment with PAX4 [10], 12.4 upbm affinity estimate (log intensity, higher = more binding, comparable within an allelic series); with HOXA2 [11], 14.1 upbm affinity estimate (log intensity, higher = more binding, comparable within an allelic series). Besides, the binding signal with PAX4 [12] is 10.7 upbm affinity estimate (log intensity, higher = more binding, comparable within an allelic series); in the experiment with MSX2 [13], 14.2 upbm affinity estimate (log intensity, higher = more binding, comparable within an allelic series); in the experiment with PAX4 [14] it was 11.1 upbm affinity estimate (log intensity, higher = more binding, comparable within an allelic series); in the experiment with MSX2 [15], 13.8 upbm affinity estimate (log intensity, higher = more binding, comparable within an allelic series); with VAX1 [16], 14.1 upbm affinity estimate (log intensity, higher = more binding, comparable within an allelic series); with HOXA4 [17], 12.8 upbm affinity estimate (log intensity, higher = more binding, comparable within an allelic series). Besides, the binding signal with PRRX1 [18] is 13.5 upbm affinity estimate (log intensity, higher = more binding, comparable within an allelic series); with VAX1 [19], 14.2 upbm affinity estimate (log intensity, higher = more binding, comparable within an allelic series).

Consider CTAATTAA, for which the binding signal with HOXB4 [1] is 13.3 upbm affinity estimate (log intensity, higher = more binding, comparable within an allelic series); with VENTX [2] it was 12.7 upbm affinity estimate (log intensity, higher = more binding, comparable within an allelic series); with ALX4, 14.4 upbm affinity estimate (log intensity, higher = more binding, comparable within an allelic series); in the experiment with PAX4 [3], 12.3 upbm affinity estimate (log intensity, higher = more binding, comparable within an allelic series); in the experiment with PRRX1 [4], 12.1 upbm affinity estimate (log intensity, higher = more binding, comparable within an allelic series); with VENTX [5] it was 12.4 upbm affinity estimate (log intensity, higher = more binding, comparable within an allelic series). Further, the binding signal is 12.9 upbm affinity estimate (log intensity, higher = more binding, comparable within an allelic series) with PAX4 [6]; 13.8 upbm affinity estimate (log intensity, higher = more binding, comparable within an allelic series) with HOXA2 [7]; 12.9 upbm affinity estimate (log intensity, higher = more binding, comparable within an allelic series) with HOXA4 [8]; 13.9 upbm affinity estimate (log intensity, higher = more binding, comparable within an allelic series) with HOXB4 [9]; 12.9 upbm affinity estimate (log intensity, higher = more binding, comparable within an allelic series) with PAX4 [10]; 13.8 upbm affinity estimate (log intensity, higher = more binding, comparable within an allelic series) with HOXA2 [11]. Moreover, the binding signal with PAX4 [12] is 11.2 upbm affinity estimate (log intensity, higher = more binding, comparable within an allelic series); with MSX2 [13] it was 14.1 upbm affinity estimate (log intensity, higher = more binding, comparable within an allelic series); in the experiment with PAX4 [14], 11.7 upbm affinity estimate (log intensity, higher = more binding, comparable within an allelic series); with MSX2 [15], 13.7 upbm affinity estimate (log intensity, higher = more binding, comparable within an allelic series); with VAX1 [16], 13.8 upbm affinity estimate (log intensity, higher = more binding, comparable within an allelic series); with HOXA4 [17], 12.7 upbm affinity estimate (log intensity, higher = more binding, comparable within an allelic series). Further, the binding signal is 13.7 upbm affinity estimate (log intensity, higher = more binding, comparable within an allelic series) with PRRX1 [18] and 13.8 upbm affinity estimate (log intensity, higher = more binding, comparable within an allelic series) with VAX1 [19].

Consider TAATTAAA, for which the binding signal is 13.3 upbm affinity estimate (log intensity, higher = more binding, comparable within an allelic series) with HOXB4 [1]; 12.1 upbm affinity estimate (log intensity, higher = more binding, comparable within an allelic series) with VENTX [2]; 14.4 upbm affinity estimate (log intensity, higher = more binding, comparable within an allelic series) with ALX4; 12 upbm affinity estimate (log intensity, higher = more binding, comparable within an allelic series) with PAX4 [3]; 11.9 upbm affinity estimate (log intensity, higher = more binding, comparable within an allelic series) with PRRX1 [4]; 11.9 upbm affinity estimate (log intensity, higher = more binding, comparable within an allelic series) with VENTX [5]. Besides, the binding signal in the experiment with PAX4 [6] is 12.5 upbm affinity estimate (log intensity, higher = more binding, comparable within an allelic series); with HOXA2 [7] it was 13.5 upbm affinity estimate (log intensity, higher = more binding, comparable within an allelic series); in the experiment with HOXA4 [8], 12.8 upbm affinity estimate (log intensity, higher = more binding, comparable within an allelic series); with HOXB4 [9] it was 14.1 upbm affinity estimate (log intensity, higher = more binding, comparable within an allelic series); with PAX4 [10], 12.4 upbm affinity estimate (log intensity, higher = more binding, comparable within an allelic series); with HOXA2 [11], 13.5 upbm affinity estimate (log intensity, higher = more binding, comparable within an allelic series). Besides, the binding signal in the experiment with PAX4 [12] is 11 upbm affinity estimate (log intensity, higher = more binding, comparable within an allelic series); with MSX2 [13], 13.9 upbm affinity estimate (log intensity, higher = more binding, comparable within an allelic series); with PAX4 [14], 11.3 upbm affinity estimate (log intensity, higher = more binding, comparable within an allelic series); with MSX2 [15], 13.5 upbm affinity estimate (log intensity, higher = more binding, comparable within an allelic series); with VAX1 [16] it was 13.4 upbm affinity estimate (log intensity, higher = more binding, comparable within an allelic series); with HOXA4 [17] it was 12.3 upbm affinity estimate (log intensity, higher = more binding, comparable within an allelic series). Further, the binding signal with PRRX1 [18] was 13.6 upbm affinity estimate (log intensity, higher = more binding, comparable within an allelic series); with VAX1 [19] it was 13.4 upbm affinity estimate (log intensity, higher = more binding, comparable within an allelic series).

Consider GTTAATTA, for which the binding signal is 13.5 upbm affinity estimate (log intensity, higher = more binding, comparable within an allelic series) with HOXB4 [1]; 12.5 upbm affinity estimate (log intensity, higher = more binding, comparable within an allelic series) with VENTX [2]; 14.5 upbm affinity estimate (log intensity, higher = more binding, comparable within an allelic series) in the experiment with ALX4; 12.1 upbm affinity estimate (log intensity, higher = more binding, comparable within an allelic series) in the experiment with PAX4 [3]; 12 upbm affinity estimate (log intensity, higher = more binding, comparable within an allelic series) with PRRX1 [4]; 12.3 upbm affinity estimate (log intensity, higher = more binding, comparable within an allelic series) with VENTX [5]. The binding signal is 12.7 upbm affinity estimate (log intensity, higher = more binding, comparable within an allelic series) with PAX4 [6]; 13.9 upbm affinity estimate (log intensity, higher = more binding, comparable within an allelic series) with HOXA2 [7]; 13.2 upbm affinity estimate (log intensity, higher = more binding, comparable within an allelic series) in the experiment with HOXA4 [8]; 14.3 upbm affinity estimate (log intensity, higher = more binding, comparable within an allelic series) with HOXB4 [9]; 12.5 upbm affinity estimate (log intensity, higher = more binding, comparable within an allelic series) with PAX4 [10]; 13.8 upbm affinity estimate (log intensity, higher = more binding, comparable within an allelic series) in the experiment with HOXA2 [11]. Besides, the binding signal in the experiment with PAX4 [12] is 10.9 upbm affinity estimate (log intensity, higher = more binding, comparable within an allelic series); in the experiment with MSX2 [13] it was 14 upbm affinity estimate (log intensity, higher = more binding, comparable within an allelic series); with PAX4 [14] it was 11.4 upbm affinity estimate (log intensity, higher = more binding, comparable within an allelic series); with MSX2 [15], 13.6 upbm affinity estimate (log intensity, higher = more binding, comparable within an allelic series); in the experiment with VAX1 [16] it was 13.9 upbm affinity estimate (log intensity, higher = more binding, comparable within an allelic series); with HOXA4 [17], 13 upbm affinity estimate (log intensity, higher = more binding, comparable within an allelic series). For the same sequence, the binding signal in the experiment with PRRX1 [18] was 13.6 upbm affinity estimate (log intensity, higher = more binding, comparable within an allelic series); in the experiment with VAX1 [19], 13.9 upbm affinity estimate (log intensity, higher = more binding, comparable within an allelic series).
